Among the data in PubChem BioAssay (NCI) are growth values, retold here.

Common to all, as to assay: NCI-60 one-dose screen, 48 h (100 = growth as untreated, 0 = no growth, -100 = all killed)
The subject of one assay is HCT-15 colon. The conditions noted are these: 10 µM.
In a further assay the test system is HT29 colon. As to conditions: 10 µM.
A further assay concerns SNB-75 CNS. The conditions noted are these: 10 µM.
The next assay has as its system SNB-19 CNS. As to conditions: 10 µM.
The next assay relates to U251 CNS. As to conditions: 10 µM.
The next assay has as its system PC-3 prostate. As to conditions: 10 µM.
The test system of a further assay is SK-MEL-5 melanoma. As to conditions: 10 µM.
The subject of another assay is UACC-62 melanoma. The conditions noted are these: 10 µM.
The next assay concerns LOX IMVI melanoma. The conditions noted are these: 10 µM.
The next assay relates to SK-MEL-28 melanoma. The conditions noted are these: 10 µM.
The next assay relates to SK-MEL-2 melanoma. The conditions noted are these: 10 µM.
A further assay has as its system EKVX NSCLC. As to conditions: 10 µM.
The next assay deals with UO-31 renal. The conditions noted are these: 10 µM.
The next assay deals with TK-10 renal. The conditions noted are these: 10 µM.
The next assay has as its system ACHN renal. The conditions noted are these: 10 µM.
A further assay has as its system CAKI-1 renal. As to conditions: 10 µM.
For a further assay, the system named is A498 renal. The conditions noted are these: 10 µM.
The subject of a further assay is CCRF-CEM leukemia. As to conditions: 10 µM.
The subject of the next assay is MOLT-4 leukemia. The conditions noted are these: 10 µM unless noted.
Another assay concerns SN12C renal. As to conditions: 10 µM.

Several values for one entry are separate records, joined by “and”; a condition that tells them apart may be missing. Identical values can stand only once. Compounds without any hit were thinned out: in the full panel of roughly 83,000, 20% have a hit.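 Values shown are percent growth following 48 h exposure of cells in 96-well plates to a single concentration of compound; below 10 was considered active.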 Activity calls are given as the source filed them.

Consider `CN(CC(=O)O)c1ccc(/C=C/c2ccnc3ccccc23)cc1`, for which the growth in the assay on HCT-15 colon was 84.5% (inactive); with HT29 colon it was 88.6% (inactive); with SNB-75 CNS it was 90.3% (inactive); in the assay with SNB-19 CNS it was 87.9% (inactive); in the assay on U251 CNS it was 80.3% (inactive); with PC-3 prostate it was 71.2% (inactive). Moreover, the growth was 93% (inactive) in the assay on SK-MEL-5 melanoma; 72.3% (inactive) with UACC-62 melanoma; 94.8% (inactive) with LOX IMVI melanoma; 100% (inactive) with SK-MEL-28 melanoma; 89% (inactive) in the assay with SK-MEL-2 melanoma; 69.6% (inactive) in the assay with EKVX NSCLC. Also, the growth was 61.7% (inactive) in the assay on UO-31 renal; 98.7% (inactive) in the assay on TK-10 renal; 89.1% (inactive) with ACHN renal; 92.9% (inactive) with CAKI-1 renal; 97.1% (inactive) with A498 renal; 66.8% (inactive) in the assay on CCRF-CEM leukemia. Moreover, in the assay with MOLT-4 leukemia, the growth is 34.4% (inactive).
Take `O=Nc1ccc(Nc2ccccc2)cc1`: the growth is 81.2% (inactive) with HCT-15 colon; 95.1% (inactive) with HT29 colon; 80.4% (inactive) in the assay with SNB-75 CNS; 98.3% (inactive) with SNB-19 CNS; 87.8% (inactive) in the assay with U251 CNS; 82.8% (inactive) with PC-3 prostate. Further, the growth in the assay with SK-MEL-5 melanoma is 87.9% (inactive); in the assay with UACC-62 melanoma, 96.9% (inactive); with LOX IMVI melanoma, 23.5% (inactive); with SK-MEL-28 melanoma it was 120% (inactive); with SK-MEL-2 melanoma it was 109% (inactive); in the assay with EKVX NSCLC it was 89.2% (inactive). In addition, the growth with SN12C renal was 95.6% (inactive); in the assay with UO-31 renal it was 53.9% (inactive); with TK-10 renal it was 116% (inactive); with ACHN renal, 41.5% (inactive); with CAKI-1 renal, 66.1% (inactive); in the assay with A498 renal, 87.2% (inactive). The growth in the assay with CCRF-CEM leukemia was 2.09% (active); in the assay with MOLT-4 leukemia, 15% (inactive).
As for `COc1ccc2oc(-c3ccc(Cl)cc3)c(N3CCN(C)CC3)c2c1`, the growth is 28.9% (inactive) with HCT-15 colon; -1.44% (active) in the assay with HT29 colon; 18.3% (inactive) in the assay with SNB-75 CNS; 48.6% (inactive) with SNB-19 CNS; 20.1% (inactive) with U251 CNS; 4.07% (active) in the assay with PC-3 prostate. Further, the growth in the assay on SK-MEL-5 melanoma is -14.8% (active); with UACC-62 melanoma, -52.6% (active); in the assay on LOX IMVI melanoma, -87.5% (active); in the assay with SK-MEL-28 melanoma it was -12.3% (active); with SK-MEL-2 melanoma, -15.9% (active); with EKVX NSCLC it was 50.7% (inactive). Besides, the growth is -5.46% (active) with UO-31 renal; -1.47% (active) with TK-10 renal; 4.13% (active) with ACHN renal; -11.6% (active) with CAKI-1 renal; 52.4% (inactive) in the assay with A498 renal; -12.6% (active) with CCRF-CEM leukemia. Besides, the growth in the assay with MOLT-4 leukemia is 12.5% (inactive).
For the compound `CCOC(=O)[C@]1(Br)CC[C@@]1(Br)C(=O)OCC`, the growth with HCT-15 colon is 89.2% (inactive); with HT29 colon, 83.1% (inactive); in the assay on SNB-75 CNS, 92.4% (inactive); in the assay on SNB-19 CNS, 106% (inactive); in the assay with U251 CNS, 98.3% (inactive); with PC-3 prostate it was 97.3% (inactive). Moreover, the growth in the assay with SK-MEL-5 melanoma was 103% (inactive); with UACC-62 melanoma, 77.9% (inactive); with LOX IMVI melanoma, 82.5% (inactive); with SK-MEL-28 melanoma it was 110% (inactive); with SK-MEL-2 melanoma, 91.7% (inactive); in the assay on EKVX NSCLC, 99.5% (inactive). For the same compound, the growth in the assay with UO-31 renal is 61.5% (inactive); in the assay with TK-10 renal it was 95.9% (inactive); with ACHN renal, 78.9% (inactive); in the assay with CAKI-1 renal it was 90.3% (inactive); with A498 renal it was 115% (inactive); with CCRF-CEM leukemia, 99.8% (inactive). Further, the growth in the assay with MOLT-4 leukemia is 36.8% (inactive).
Turning to `O=C(NC(=S)Nc1ccccn1)c1ccccc1`, the growth is 100% (inactive) with HCT-15 colon; 87.5% (inactive) in the assay on HT29 colon; 74.8% (inactive) with SNB-75 CNS; 95.4% (inactive) in the assay on SNB-19 CNS; 94.9% (inactive) with U251 CNS; 77.9% (inactive) in the assay with PC-3 prostate. The growth was 93.3% (inactive) with SK-MEL-5 melanoma; 93.1% (inactive) in the assay with UACC-62 melanoma; 94.9% (inactive) in the assay on LOX IMVI melanoma; 152% (inactive) in the assay with SK-MEL-28 melanoma; 127% (inactive) in the assay on SK-MEL-2 melanoma; 74.8% (inactive) with EKVX NSCLC. Further, the growth in the assay with UO-31 renal is 93.9% (inactive); in the assay on TK-10 renal, 125% (inactive); with ACHN renal, 95.1% (inactive); in the assay with CAKI-1 renal, 82% (inactive); in the assay on A498 renal, 70.5% (inactive); with CCRF-CEM leukemia, 62.2% (inactive). Also, the growth in the assay on MOLT-4 leukemia is 93.1% (inactive).
On to `Cn1c2nc3ccccc3c-2nc2ccccc21`, for which the growth was 94.9% (inactive) and 85.2% (inactive) with HCT-15 colon; 99.7% (inactive) and 103% (inactive) in the assay with HT29 colon; 101% (inactive) and 81.1% (inactive) in the assay with SNB-75 CNS; 88.8% (inactive) and 82.8% (inactive) in the assay with SNB-19 CNS; 91.4% (inactive) and 90.2% (inactive) with U251 CNS; 95.4% (inactive) and 99.7% (inactive) in the assay with PC-3 prostate. The growth in the assay with SK-MEL-5 melanoma was 82.5% (inactive) and 65.6% (inactive); in the assay with UACC-62 melanoma, 87.4% (inactive) and 91.2% (inactive); with LOX IMVI melanoma, 99.5% (inactive) and 86.1% (inactive); in the assay with SK-MEL-28 melanoma, 113% (inactive) and 106% (inactive); with SK-MEL-2 melanoma, 113% (inactive) and 112% (inactive); in the assay with EKVX NSCLC, 81.2% (inactive). The growth in the assay with SN12C renal was 95% (inactive) and 87.7% (inactive); with UO-31 renal, 71.9% (inactive) and 48.3% (inactive); in the assay on TK-10 renal, 113% (inactive) and 109% (inactive); in the assay with ACHN renal, 94.4% (inactive) and 79.1% (inactive); in the assay on CAKI-1 renal it was 73.9% (inactive) and 93.6% (inactive); in the assay on A498 renal, 45.9% (inactive) and 80.3% (inactive). Besides, the growth in the assay with CCRF-CEM leukemia is 95.8% (inactive) and -21.8% (active); in the assay with MOLT-4 leukemia, 97.9% (inactive) and 96.7% (inactive).
Regarding `O=c1[nH]cc(/C=N\Nc2ccccc2)c(=O)[nH]1`, the growth is 41.1% (inactive) in the assay with HCT-15 colon; 58.8% (inactive) in the assay with HT29 colon; 102% (inactive) in the assay on SNB-75 CNS; 103% (inactive) in the assay on SNB-19 CNS; 69.6% (inactive) in the assay with U251 CNS; 52.1% (inactive) in the assay on PC-3 prostate. The growth was 57.8% (inactive) in the assay on SK-MEL-5 melanoma; 7.82% (active) with UACC-62 melanoma; 45.8% (inactive) in the assay with LOX IMVI melanoma; 81.5% (inactive) in the assay with SK-MEL-28 melanoma; 46.1% (inactive) in the assay on SK-MEL-2 melanoma; 56.4% (inactive) in the assay with EKVX NSCLC. The growth in the assay with UO-31 renal is 26% (inactive); with TK-10 renal it was 78% (inactive); with ACHN renal, 40.3% (inactive); with CAKI-1 renal, 41.6% (inactive); with A498 renal, 87.5% (inactive); in the assay with CCRF-CEM leukemia, 31.2% (inactive). The growth with MOLT-4 leukemia is 49.6% (inactive).
